# Assay outcomes (PubChem)
# IDE exosite FP: exo-site inhibitors of human IDE, primary screen, biochemical, fluorescence anisotropy, probe displacement | z-score at 20 µM | purified IDE, FL-6b probe fluorescence polarization; stronger effect = lower value | AID 1259349, 2017 | 17,000 compounds, 6.3% hits;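 active = z-score of -3 or lower, meaning strong loss of probe binding signal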;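 also: His-tagged human IDE residues 42-1019 made in E. coli with 30 nM FL-6b probe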
# * hit, by the source's call; ! = not confirmed by another sample. Only a selection was taken, and hits are over-represented in it overall.
SMILES,IDE exosite FP
COC(=O)c1ccc(CN2CC(=O)N3[C@@H](CO)[C@@H](c4ccc(-c5ccccc5F)cc4)[C@@H]3C2)cc1,-0.91
C[C@H](CO)N1C[C@H](C)[C@H](CN(C)S(=O)(=O)c2ccccc2F)Oc2ncc(/C=C/c3ccccc3)cc2C1=O,-1.7
CCCNC(=O)N1CC2(CCN(Cc3nccs3)CC2)c2c([nH]c3cc(OC)ccc23)[C@@H]1CO,-2.3
OC[C@@H]1[C@H](c2ccc(-c3ccccc3)cc2)[C@@H]2CN(CCC(F)(F)F)CCCCN12,3.5
N#C[C@@H]1[C@@H](c2ccc(-c3cccc(F)c3)cc2)[C@H](CO)N1C(=O)NC1CCCC1,-0.99
COc1ccccc1C#Cc1ccc([C@H]2[C@H](CO)N3CCCCN(CCC(F)(F)F)C[C@@H]23)cc1,-6.1*
O=C(Cc1ccncc1)N1C[C@@H]2N[C@H](C1)C2c1ccc(/C=C/c2ccccc2)cc1 (stereo not given in full),-4.6*!
Cc1ccccc1-c1ccccc1[C@H]1[C@@H](C#N)N(C(=O)c2ccc(F)cc2)[C@@H]1CO,0.86
CCS(=O)(=O)N1CCCCN2[C@H](C1)[C@@H](c1ccc(-c3ccccc3C)cc1)[C@@H]2CO,-8.8*
CC(C)[C@@H]1C(=O)N[C@H](c2cccc(Cl)c2)CC=CC[C@@H](C)Oc2ccccc2C(=O)N1C (mixture of isomers),1
Cc1ccc(-c2ccc([C@H]3[C@H](CO)N4C(=O)CN(C(=O)Cc5ccccn5)C[C@@H]34)cc2)cc1,0.21
O=S(=O)(c1ccccc1)N1CCCCN2[C@H](CO)[C@H](c3ccc(C#Cc4ccccc4)cc3)[C@@H]2C1,3.7
COCC(=O)N1CC(=O)N2[C@H](CO)[C@H](c3ccc(-c4ccncc4)cc3)[C@@H]2C1,1.4
O=C(Nc1ccccc1)N1CC(=O)N2[C@@H](CO)[C@H](c3ccc(-c4ccc(F)cc4)cc3)[C@@H]2C1,1.1
CN(C)C(=O)c1ccc(-c2ccc(C3[C@H]4CNC[C@@H]3N4C(=O)NC3CCCC3)cc2)cc1 (stereo not given in full),0.072
CCCNC(=O)N1CC(=O)N2[C@H](C1)[C@@H](c1ccc(-c3ccc(F)cc3)cc1)[C@@H]2CO,0.76
COc1cccc(CN2C[C@@H]3N[C@H](C2)C3c2ccc(-c3cccc(C#N)c3)cc2)c1 (stereo not given in full),0.37
COc1ccc(-c2ccc([C@H]3[C@@H](CO)N4C(=O)CN(C(=O)c5cccnc5)C[C@@H]34)cc2)cc1,2.7
COc1ccc(-c2ccc(C3[C@@H]4CN(C(=O)c5ccc(F)cc5)C[C@H]3N4)cc2)cc1 (stereo not given in full),1.2
O=C(Nc1cc(F)ccc1F)N1CC(=O)N2[C@H](CO)[C@H](c3ccc(-c4cccnc4)cc3)[C@H]2C1,-4.5*
Cc1ccc(-c2ccc([C@H]3[C@@H](CO)N4C(=O)CN(C(=O)Nc5cccc(F)c5)C[C@H]34)cc2)cc1,2.8
CC(C)(O)C#Cc1ccc([C@@H]2[C@@H](CO)N3CCCCN(C(=O)c4ccncc4)C[C@H]23)cc1,3.3
COc1ccc(NC(=O)N2CC(=O)N3[C@@H](CO)[C@H](c4ccc(/C=C/c5ccccc5)cc4)[C@@H]3C2)cc1,2.6
COc1ccc2c3c([nH]c2c1)[C@@H](CO)N(Cc1ccccc1Cl)CC31CN(C(=O)C2CC2)C1,-3
COc1cccc(C(=O)Nc2ccc3c(c2)C(=O)N(C)[C@H]2CC[C@@H](CC(=O)NCc4ccc(F)cc4)O[C@@H]2CO3)c1,-6.2*
SMILES,IDE exosite FP
CCS(=O)(=O)N1CCCCN2[C@H](CO)[C@H](c3ccc(C#Cc4ccccc4OC)cc3)[C@H]2C1,-9.2*
CCC(=O)N1CCCCN2[C@@H](CO)[C@H](c3ccc(C#Cc4ccccc4)cc3)[C@@H]2C1,-9.4*
O=C(c1cccnc1)N1CC(=O)N2[C@@H](CO)[C@@H](c3ccc(-c4ccc(F)cc4)cc3)[C@@H]2C1,0.84
COc1ccc2c3c([nH]c2c1)[C@@H](CO)N(Cc1ccccn1)CC31CCN(C(C)=O)CC1,-3.6*
CCc1cnc(N2[C@@H](C#N)[C@H](c3ccc(C#Cc4ccccc4F)cc3)[C@@H]2CO)s1,-1.5
CCS(=O)(=O)N1CC(=O)N2[C@H](CO)[C@@H](c3ccc(-c4ccccc4C)cc3)[C@H]2C1,-0.81
CCCNC(=O)N1CC(=O)N2[C@H](C1)[C@H](c1ccc(-c3cccc(C)c3)cc1)[C@@H]2CO,-14*
Cc1noc(C)c1S(=O)(=O)N(C)C[C@H]1OCCCC[C@@H](C)Oc2ccc(NC(=O)CCC(F)(F)F)cc2C(=O)N([C@@H](C)CO)C[C@@H]1C,1.6
O=C(NC1CCCC1)N1CC(=O)N2[C@@H](CO)[C@H](c3ccc(-c4cccnc4)cc3)[C@@H]2C1,-4.9*
O=C(C[C@@H]1CC[C@H]2[C@@H](COC[C@@H](O)CN2C(=O)c2ccccc2F)O1)NCc1ccc(Cl)c(Cl)c1,-0.009
COc1ccccc1S(=O)(=O)N1CC[C@@H]2[C@@H](CO)Nc3ccc(-c4ccc(C#N)cc4)cc3[C@@H]21,1.5
OC[C@@H]1[C@H](c2ccc(-c3ccccc3)cc2)[C@H]2CN(CCC(F)(F)F)CCCCN12,2.4
COc1ccc(-c2ccc([C@H]3[C@@H](C#N)N(C(=O)C4CCCC4)[C@@H]3CO)cc2)cc1,3.2
CS(=O)(=O)N(CC1CCC1)C[C@H]1N[C@@H](CO)[C@H]1c1ccccc1,1.4
CCCC#Cc1ccc([C@@H]2[C@@H](CO)N3C(=O)CN(C(=O)c4cccc(F)c4)C[C@H]23)cc1,0.1
Cc1cccc(-c2ccc([C@H]3[C@@H](CO)N4C(=O)CN(S(=O)(=O)c5cccc(F)c5)C[C@@H]34)cc2)c1,3.3
N#C[C@@H]1[C@@H](c2ccccc2-c2ccccc2F)[C@@H](CO)N1C(=O)c1ccccn1,2
O=C(C[C@H]1CC[C@@H]2[C@H](COC[C@@H](O)CN2CC2CCOCC2)O1)NCC1CCCCC1,0.68
O=C(c1ccncc1)N1C[C@@H]2N[C@H](C1)C2c1ccc(-c2ccncc2)cc1 (stereo not given in full),3.2
O=C(c1cccnc1)N1CC(=O)N2[C@H](C1)[C@H](c1ccc(-c3cccnc3)cc1)[C@@H]2CO,1.8
CC(=O)NC[C@@H]1[C@H](c2ccc(-c3cccnc3)cc2)[C@H](CO)N1C(=O)C1CC1,1.3
COCC(=O)N1CC(=O)N2[C@@H](CO)[C@H](c3ccc(C#CCc4ccccc4)cc3)[C@@H]2C1,-0.16
N#C[C@H]1[C@H](c2ccc(-c3cccc(F)c3)cc2)[C@@H](CO)N1C(=O)c1cccnc1,1.3
CCCC#Cc1ccc([C@H]2[C@H](CO)N3CCCCN(S(=O)(=O)Cc4ccccc4)C[C@@H]23)cc1,0.56
COc1ccccc1C#Cc1ccc([C@H]2[C@@H](CO)N3CCCCN(S(C)(=O)=O)C[C@@H]23)cc1,-10*
SMILES,IDE exosite FP
Cc1cccc(S(=O)(=O)N2C[C@@H]3N[C@H](C2)C3c2ccc(-c3ccccc3F)cc2)c1 (stereo not given in full),2.5
O=C(C[C@H]1CC[C@H](NC(=O)c2cccnc2)[C@H](CO)O1)NCc1ccc(Cl)c(Cl)c1,1.2
O=C(C1CCC1)N1C[C@@H]2[C@H](c3ccccc31)[C@H](CO)N2C(=O)Nc1cccc(F)c1,0.11
COc1ccc(-c2ccc([C@H]3[C@H](C#N)N(C(=O)c4cccc(F)c4)[C@H]3CO)cc2)cc1,2.6
COc1ccccc1-c1ccccc1[C@H]1[C@H](C#N)N(C(=O)C2CC2)[C@H]1CO,3.4
CN(C)C(=O)c1cccc(-c2ccc([C@H]3[C@@H](CO)N4CCCCN(CCC(F)(F)F)C[C@H]34)cc2)c1,2.1
